Screens from PubChem.
KDM5B inhibitor = blocks human KDM5B histone demethylase activity; Potency, µM (series often up to 57.7 µM), hits mostly inhibitors; actives 2.6% (n = 220,000); KDM5B demethylase, FDH-coupled NADH fluorescence (FDH is formaldehyde dehydrogenase); Q9UGL1; active = well fitted inhibition curve with a large enough effect; inconclusive = small, poorly fitted or top-dose-only effect; inactive = no such curve, though single readings can be large or run the other way; note: potency is the fitted concentration of half-maximal effect; 0% is about no effect; nearly all actives have a fitted effect of over 70% in size
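Measured: NADH fluorescence change, 30 min, RT. System: KDM5BΔAP 200 nM final, H3K4me3 peptide, α-KG, Fe(II), ascorbate, NAD⁺ plus FDH, pH 7.5 HEPES. Compounds: titrated, 10 min pre-incubation with enzyme.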
IP6K1 inh = IP6K1 kinase inhibition; IP6K1 kinase, ADP-Glo luminescence, 2 h; hits give low values; Q92551; actives 0.81% (n = 140,000); activity change, % (series mostly up to about 58 µM); AID 1645851; in the data active = activity change below about -25%; note: % is set by controls: 0 for no effect and ±100 for the full control effect
Target sequence (Q92551 whole entry, looked up): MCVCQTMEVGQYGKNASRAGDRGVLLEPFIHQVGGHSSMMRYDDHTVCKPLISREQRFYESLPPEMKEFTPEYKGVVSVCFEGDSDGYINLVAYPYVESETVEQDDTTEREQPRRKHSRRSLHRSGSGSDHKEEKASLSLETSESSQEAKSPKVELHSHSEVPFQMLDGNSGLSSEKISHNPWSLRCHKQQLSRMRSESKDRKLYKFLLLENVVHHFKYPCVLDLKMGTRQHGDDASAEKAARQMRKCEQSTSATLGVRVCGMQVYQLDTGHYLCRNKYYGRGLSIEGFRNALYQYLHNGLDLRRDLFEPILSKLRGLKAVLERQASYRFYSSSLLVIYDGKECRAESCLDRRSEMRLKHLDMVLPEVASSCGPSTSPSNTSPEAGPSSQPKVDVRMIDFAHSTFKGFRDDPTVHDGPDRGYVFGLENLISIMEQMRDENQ
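ADP-Glo luminescence measures ADP made by human IP6K1 during a 2 h RT reaction with ATP/IP6 (mix at 1.3 mM/130 uM); top library doses 57.5 and 19.1 uM final.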
Active calls of the source: *; ! = not confirmed by another sample. Only some compounds are listed: those with a hit (about 2.8% of all), similar ones and a draw of the others.

For Oc1cccc(-c2cc(C3=CCOCC3)c3cncn3c2)c1 the results were KDM5B inhibitor inconclusive and IP6K1 inh -6.
Screening CC(C)c1ccc(-c2csc(NC(=O)Cn3cnc4c3c(=O)n(C)c(=O)n4C)n2)cc1 returned KDM5B inhibitor inactive.
COCCCNC(=O)c1cc2c(=O)[nH]c(-c3ccccc3)cn2n1 was read as KDM5B inhibitor 25µM* and IP6K1 inh 4.
For COCCNC(=O)c1ccc2c(c1)C1(CCN(C)C1)CN2Cc1csc(C)n1 (stereo not drawn) the results were KDM5B inhibitor inconclusive and IP6K1 inh 4.
Screening CC(C)C(C)NC(=O)CCc1ccc(C#N)cc1 (stereo not drawn) returned KDM5B inhibitor inactive.
For Cc1cccc(Nc2nc(C(=O)N3CCc4ccccc4C3)cs2)c1 the results were KDM5B inhibitor inactive.
`CCCNC(=O)N1CCC(Oc2ncccc2C(=O)N(C)C)C1` (stereo not drawn) gave KDM5B inhibitor inactive and IP6K1 inh 25.
Screening Cc1ccc(N(C)S(=O)(=O)c2c(-c3ccccc3)csc2C(=O)NCc2ccco2)cc1 returned KDM5B inhibitor inactive.
`c1ccc(CCN2CCNc3cc(-c4cn[nH]c4)ncc3C2)cc1` gave KDM5B inhibitor inconclusive and IP6K1 inh -12.
For COC(=O)CNC(=O)C1CCCN1Cc1cccc(-c2ccc(C)c(Cl)c2)c1 (stereo not drawn) the results were IP6K1 inh 2.
`CC(c1ccc(-c2cc(N)ccn2)cc1)N1CCCCC1` (stereo not drawn) gave KDM5B inhibitor inactive and IP6K1 inh 16.
For COCCNC(=O)c1ccc2c(c1)N(C)C(CC(=O)NC1CCOCC1)CO2 (stereo not drawn) the results were KDM5B inhibitor 32µM* and IP6K1 inh -3.
For COc1ccc(OCC(=O)Nc2ccc3c(c2)nc(CCn2nc(C)cc2C)n3C)cc1 the results were KDM5B inhibitor inactive.
`COC[C@@H]1CN(c2ncccn2)C[C@H]1C(=O)NCc1ccccc1OC` gave KDM5B inhibitor 18µM* and IP6K1 inh 3.
O=C(CN1CC2CC(C1)[C@H]1CCCC(=O)N1C2)NCCCN1CCc2ccccc2C1 (stereo partly drawn) was read as KDM5B inhibitor inconclusive and IP6K1 inh 38.
Cc1ccc(-c2ccccc2CN2CCC(C(=O)NCC3CC3)CC2)cc1Cl was read as IP6K1 inh 0.
Screening C=CCn1cc2c3c(cccc31)[C@H](CC(C)C)N[C@H](C(=O)N1CCN(CCOC)CC1)C2 returned KDM5B inhibitor inconclusive and IP6K1 inh 2.
For CC(=O)N1CCC(N2C[C@@H]3C[C@H](C2)c2c(NC(=O)NC4CCCCC4)ccc(=O)n2C3)CC1 the results were KDM5B inhibitor inconclusive and IP6K1 inh 17.
`C=CCN(Cc1nc(-c2ccccc2)no1)C(=O)c1ccoc1C` gave KDM5B inhibitor inactive.
Screening Cc1ccc(C)c(N2CCN(c3ncnc4c3nc3n4CCCCC3)CC2)c1 returned KDM5B inhibitor inactive and IP6K1 inh 10.
Screening O=C(Nc1ccccc1)NC1CCN(Cc2cccc(-c3ccc(F)c(F)c3)c2)CC1 returned IP6K1 inh -2.
For COCCN1C(=O)c2ccccc2C(C(=O)Nc2ccc(C)cc2Cl)C12CCCC2 (stereo not drawn) the results were KDM5B inhibitor 28µM* and IP6K1 inh 7.
`CCOC(=O)C1CCCN(C(=O)c2ccc3c(c2)sc2nc(-c4ccc(C)cc4C)cn23)C1` (stereo not drawn) gave KDM5B inhibitor inactive and IP6K1 inh -3.
For O=c1c2nc(-c3ccncc3)ccc2ncn1-c1ccccc1 the results were KDM5B inhibitor inactive and IP6K1 inh 16.
`C[S+](=O)([O-])c1ccc(-c2cc(C(=O)NCC(F)F)nn3cccc23)cc1` gave IP6K1 inh 5.
For CCc1noc(-c2ccn3c(CNC(=O)c4cccnc4)nnc3c2)n1 the results were KDM5B inhibitor 28µM* and IP6K1 inh 27.
`BrCC1CCCNC1` (stereo not drawn) gave KDM5B inhibitor inactive.
For COc1cccc(-c2ccnc3nc(CC(C)C)nn23)c1 the results were KDM5B inhibitor 25µM* and IP6K1 inh -3.
For CCCn1c(C)nnc1SCC(=O)Nc1sc2c(c1C#N)CCC(C)C2 (stereo not drawn) the results were KDM5B inhibitor inactive.
For COCCNC(=O)c1nc(-c2ccc(F)cc2)c2cnccn12 the results were KDM5B inhibitor 32µM* and IP6K1 inh 0.
CC(=O)NNC(=S)Nc1ccccc1 was read as KDM5B inhibitor inactive.
For COc1ccc(NC(=O)c2ccc3c(c2)NC(C)(COc2ccccc2)CO3)cn1 (stereo not drawn) the results were KDM5B inhibitor 32µM* and IP6K1 inh 1.
COC(=O)C1(C(=O)OC)CC(C(=O)OC)(C(=O)OC)C(C(=O)OC)(C(=O)OC)C1 was read as KDM5B inhibitor inactive.
`CN(C)C(=O)c1ccc2oc(-c3cccnc3)nc2c1` gave IP6K1 inh 2.
Screening CC(C)C[C@@H]1N[C@H](C(=O)NCCN(C)C)Cc2cn(CC3CC3)c3cccc1c23 returned KDM5B inhibitor 28µM* and IP6K1 inh 12.
`Cc1noc([C@@H]2CN(Cc3ccccc3C)C[C@H]2CO)n1` gave KDM5B inhibitor inactive and IP6K1 inh -9.
Screening CNC[C@@]12CN(Cc3ccccc3)C[C@@H]1C(C)(C)COc1ccc(OC)cc12 returned IP6K1 inh 6.
Screening CCc1ccc(C(=O)N(C)C)cc1 returned KDM5B inhibitor inactive.
Screening Cc1ccccc1-n1nnnc1C(C)(C)N1CCOCC1 returned KDM5B inhibitor inactive.
Screening O=C(O)c1ccnc(-c2ccnc(NCCc3noc(C4CCC4)n3)n2)c1 returned KDM5B inhibitor 28µM* and IP6K1 inh 28.
N#Cc1ccc(Cl)cc1NC(=O)COC(=O)c1cccc(S(=O)(=O)N2CCCCCC2)c1 was read as KDM5B inhibitor inactive.
For c1cncc(-c2nc3ncccc3[nH]2)c1 the results were KDM5B inhibitor 35µM* and IP6K1 inh 5.
O=C(NC1CCCC1)C1CCN(C(=O)c2ccc(-c3cccs3)cc2)CC1 was read as IP6K1 inh 1.
`CCCCCCNC(=O)Cc1csc2nc(C)c(-c3cc(C)n(-c4ccccc4OC)n3)c(=O)n12` gave KDM5B inhibitor 28µM* and IP6K1 inh 2.
For COCCNC(=O)N[C@@H]1CN(c2ncccn2)C[C@H]1CN(C)C the results were KDM5B inhibitor 22µM* and IP6K1 inh 9.
Cc1ccc(NC(=O)Cn2ncn3c(cc4ccccc43)c2=O)cc1F was read as KDM5B inhibitor inconclusive and IP6K1 inh -1.
`CCSC(SCC)C(O)C(O)C(O)CO` (stereo not drawn) gave KDM5B inhibitor inactive.
